Source: PubChem BioAssay (The Scripps Research Institute Molecular Screening Center)
A selection: hits, their analogues and other compounds. The true share with any hit is near 4.1%.
rCAG binder – r(CAG) repeat RNA binding; TO-PRO-1 dye displacement fluorescence; inhibition, % at 3 µM; actives 1.3% (n = 370,000); AID 651821;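 active = inhibition above the plate cutoff, the mean of all test compounds on that plate plus 3 SD, cut at about 35% in these data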;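 note: higher means more dye released from RNA so lower well fluorescence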
ABHD5 PLIN5 PPI – ABHD5-PLIN5 protein interaction inhibition; Q00G26+Q8WTS1; Split G. princeps luciferase complementation, luminescence, 4 h; inhibition, % at 4 µM; actives 0.78% (n = 360,000); AID 602281;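 active = inhibition above the mean inhibition across every tested compound plus 3 SD, cut at about 22% in these data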
MBD2 DNA inh – MBD2-methylated oligo binding inhibition; TR-FRET, MBD2 binding to methylated oligonucleotide; inhibition, % at 4.4 µM; actives 0.31% (n = 370,000); AID 686964; in the data active = inhibition above about 13%
PRMT1 FP inh – blocks human protein arginine methyltransferase 1 | recombinant PRMT1, activity-based probe fluorescence polarization | inhibition, % at 2.79 µM | actives 1.3% (n = 370,000);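 active = inhibition above about 21% made by adding two undisclosed values, limit read from the data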
Target sequence (Q99873 whole entry, looked up): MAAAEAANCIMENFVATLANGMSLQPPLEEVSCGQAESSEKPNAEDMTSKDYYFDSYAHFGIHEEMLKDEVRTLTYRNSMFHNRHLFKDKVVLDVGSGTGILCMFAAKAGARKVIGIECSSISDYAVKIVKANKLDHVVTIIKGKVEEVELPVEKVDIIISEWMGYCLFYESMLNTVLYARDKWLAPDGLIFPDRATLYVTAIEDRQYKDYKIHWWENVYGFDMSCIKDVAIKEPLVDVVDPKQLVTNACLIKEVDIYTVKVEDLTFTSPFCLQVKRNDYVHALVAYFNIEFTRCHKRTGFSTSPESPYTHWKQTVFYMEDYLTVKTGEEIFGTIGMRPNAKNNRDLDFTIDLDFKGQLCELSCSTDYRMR
UHRF1 MBD2 ctr – blocks human UHRF1 binding to methylated DNA; inhibition, % at 4.4 µM; Q96T88; UHRF1 binding to methylated oligo, TR-FRET; actives 0.75% (n = 370,000); AID 687016; in the data active = inhibition above about 21%;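 note: UHRF1 SRA domain binding a hemimethylated CpG hairpin DNA probe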
LEDGF integ inh – blocks HIV-1 LEDGF/p75-dependent DNA integration; TR-FRET IN-LEDGF/p75 DNA integration, Eu/Cy5; inhibition, % at 3.7 µM; actives 0.64% (n = 370,000); AID 743269;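 active = inhibition above the screen-wide mean plus 3 SD, cut at about 13% in these data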;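 note: signal is the Cy5 over europium emission ratio at 671 and 618 nm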
A number is an active result; 0 = inactive; - = not tested or not shown; ! = not active in a repeat.

SMILES	rCAG binder	ABHD5 PLIN5 PPI	MBD2 DNA inh	PRMT1 FP inh	UHRF1 MBD2 ctr	LEDGF integ inh
COC(=O)C1=C(C)N(Cc2cccc(C(F)(F)F)c2)C(=NCc2ccc3c(c2)OCO3)NC1c1ccc(Cl)cc1 (configuration not stated)	0	-	0	0	0	0
CCCc1cc(=O)[nH]c(SCC(=O)NC2(C#N)CCCCC2)n1	0	0	0	0	26.8	0
Cc1nc(-c2ccccc2)sc1-c1ccnn1C	0	0	0	0	43	0
CC1(C)OC(=O)C=C[C@]2(C)[C@H]3CC[C@@]4(C)[C@H](c5ccoc5)OC(=O)[C@H]5O[C@]54[C@]3(C)C(=O)C[C@@H]12	0	0	0	0	0	0
CS(=O)(=O)c1ccccc1-c1nnc(NC(=O)c2ccc3ncsc3c2)o1	0	0	0	28	0	0
CCO/C(=C/c1sc2ccc(OC)cc2[n+]1CCCS(=O)(=O)[O-])CC	0	0	0	77	0	0
CC(C)C[C@@H]1COc2cc(NC3CC3)ccc2S(=O)(=O)N1	0	-	0	0	20.8	0
CN1CCN(S(=O)(=O)c2ccc(NC(=O)COc3ccccc3)cc2)CC1	0	0	0	0	0	0
Cc1ccc(C(=O)Nc2ccc(O)c(C(=O)O)c2)o1	0	0	0	0	44	0
C[C@@H]1CCN(C2CC2)S(=O)(=O)c2c(cccc2N2CC[C@@H](N(C)C)C2)O1	0	-	0	0	0	0
COC(=O)C[C@H]1CC[C@H]2[C@H](COc3ccc(NS(=O)(=O)c4cccc(F)c4)cc3C(=O)N2C)O1	0	-	0	0	0	0
O=C1CCSC2=C1SCc1sccc12	0	22	0	0	0	0
COc1ccccc1OCc1ccc(C(=O)N(C)c2ccccc2)o1	0	0	0	0	24.6	0
CC(C)C(=O)N1CCC(Oc2cccnc2)CC1	0	-	0	0	0	0
COC(=O)[C@]12C[C@H](CC(=O)NCc3cccc(C(F)(F)F)c3)C(=O)N(CCC3=CCCCC3)C1=C[C@H](COCc1ccccc1)O[C@@H]2C	0	-	0	0	0	0
Cc1ccc(NC(=O)OCCCN2C(=O)CCC23CCC(C)CC3)cc1C (configuration not stated)	0	-	0	0	0	0
O=C(NCC1COc2ccccc2O1)c1ccc(NC(=O)c2cccc(F)c2F)cc1 (configuration not stated)	0	-	0	0	0	0
CCOC(=O)C1=NN(C(=O)Nc2ccc(OC)cc2)C2C(=O)N(c3cccc(C(F)(F)F)c3)C(=O)C12 (configuration not stated)	54	0	33	0	0	0
CC(C)(C)c1ccc(C(=O)Nc2cc(Cl)ccc2C(=O)O)cc1	-	-	0	0	0	0
COC(=O)c1ccc(C(=O)O)nc1	0	0	0	0	22.3	0
Cc1cc(N2CCN(S(C)(=O)=O)C[C@@H]2C)ccc1N1CCN(Cc2ccccc2)[C@@H](C)C1	0	-	0	0	0	0
COC(=O)c1cc2c(c3c4cc(OC)ccc4n(S(=O)(=O)c4cccc(C)c4)c13)C(=O)N(C)C2	0	-	0	0	0	0
O=C(CCCCCCCC(=O)c1ccccc1)c1ccccc1	0	0	0	0	0	0
C/C(CC(=O)NC12CC3CC(CC(C3)C1)C2)=N\NC(=O)Cc1cccs1	0	0	0	0	0	0
Cc1noc(/C=C/c2ccco2)c1S(=O)(=O)N1CCC(C(=O)N2CCc3ccccc3C2)CC1	-	22	-	-	-	-
SMILES	rCAG binder	ABHD5 PLIN5 PPI	MBD2 DNA inh	PRMT1 FP inh	UHRF1 MBD2 ctr	LEDGF integ inh
O=[N+]([O-])c1cccc(-c2nc(NCc3ccccc3)c3ccccc3n2)c1	0	0	0	0	0	0
COc1cccc(/C=C2\SC(=S)N(CC(=O)N(C)C3CCS(=O)(=O)C3)C2=O)c1 (configuration not stated)	0	0	0	0	23.5	0
CCc1ccc(-n2c(=S)sc3c(=O)[nH]c(SCC(=O)NC4CCCCC4)nc32)cc1	0	0	0	0	0	0
COC(=O)c1cccc(-n2sc3ccccc3c2=O)c1	0	91.4	0	97.6	0	0
Cc1cc(C)nc(NCC(O)CNc2ccccc2Cl)n1 (configuration not stated)	0	0	0	0	23	0
CCN1CCN(Cc2ccc(NC(=O)c3ccc(C)c(NC(=O)C(=O)c4c[nH]c5ccccc45)c3)cc2C(F)(F)F)CC1	0	30!	0	0	0	0
C1=CC2c3ccccc3NC(c3ccncc3)C2C1 (configuration not stated)	0	0	0	23.2	0	0
CCOC(=O)C1=C(N)Oc2cc(C)[nH]c(=O)c2C1c1ccncc1 (configuration not stated)	0	0	0	0	0	0
O=C(C(=O)N1CCC(CNC(=O)c2cccnc2Cl)CC1)c1cc2ccccc2o1	0	-	0	0	0	0
Cc1ccc(S(=O)(=O)Nc2ccc3cn[nH]c3c2)cc1C	0	0	0	0	0	0
Cc1ccc(NC(=O)C2Cc3ccccc3O/C2=N\O)cc1C (configuration not stated)	0	0	0	0	21	0
Cc1ccccc1CN1CCCCC(NC(=O)C(C)(C)C)C1=O (configuration not stated)	0	-	0	0	0	0
CC(=O)Oc1cc(C(=O)OCC(=O)NC23CC4CC(CC(C4)C2)C3)cc(OC(C)=O)c1OC(C)=O	53	0	0	0	0	44
C=CCNC(=O)c1ccc(-n2cccc2)cc1	0	0	0	0	24	0
CCN(CC(=O)NCc1cccs1)S(=O)(=O)c1cccc(C(C)=O)c1	0	0	0	0	24	0
CCCCOCCCNC(=O)C[C@H]1C[C@@]2(C(=O)OCC)CCCC3=C2N(CCC3)C1=O	0	-	0	0	0	0
CC(=O)N1CCN(C(=O)c2ccc3oc(CCCc4ccccc4)nc3c2)CC1	0	0	0	0	0	0
CC(C)C[C@@H](CN1CCC[C@H]1CN1C(=O)C(=O)NC[C@@H]1Cc1ccccc1)N1C[C@H](Cc2ccc(O)cc2)N(CC2CCCCC2)C(=O)C1=O	0	0	0	0	0	0
CC(=O)N1CC2(CC(c3ccccc3F)=NO2)CN1c1ccc(Cl)cc1 (configuration not stated)	0	0	0	0	22	0
Cc1cc(C)c(C(=O)/C=C/c2ccc3c(c2)OCO3)c(=O)[nH]1	0	0	0	0	0	0
CCNC(=O)C1CCCN(C(=O)Cc2cccs2)CC1 (configuration not stated)	0	0	0	0	24	0
O=C(NNc1cc(Br)c(O)c(Br)c1)c1ccccc1	0	0	0	23	0	0
Cc1cc(C)c(NC(=O)CS)c(Cl)c1	0	0	0	0	0	0
O=C(CSc1nnc(COc2ccccc2Cl)o1)Nc1ccccc1	0	0	0	0	0	0
O=C(CNS(=O)(=O)c1ccccc1)N1CCCC1	0	0	0	0	21.3	0
CCCCn1c(NC(C)CC)nc2c1c(=O)[nH]c(=O)n2C (configuration not stated)	0	0	0	0	98	0
COC(=O)c1ccc2nc(-c3ccccc3)c(Cc3ccsc3)n2c1	0	0	0	0	22	0
COc1ccc2cc(C(=O)N/N=C/c3sc4ccccc4c3O)ccc2c1	0	0	0	24.7	0	0
